# Giardia kill: Small Molecules that selectively kill Giardia lamblia: qHTS | activity change, % at 7.66 µM, hits read low | Giardia lamblia trophozoite viability | hit rate 0.15% among 340,000; in the data active means activity change below about -80%; inconclusive means between about -30% and that limit;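 further: parasites exposed to compound for two days anaerobically before the ATP read; on the % scale 0 is the no-effect control and ±100 the full control effect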
#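 Each well holds 100 Giardia trophozoites and compound. After two days (48 hrs) at 37 deg C in anaerobic conditions, ATP is quantified by luminescence.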
# MCF10A rerep: A quantitative high throughput screen for small molecules that induce DNA re-replication in MCF 10a normal breast cells; MCF 10A DNA re-replication, Hoechst nuclear intensity, 48 h; Potency, µM (series often up to 46.1 µM), without a hit: at the highest dose activity, positive = re-replication, usual class: activators; hit rate 2.9% among 350,000; AID 624296, 2012; further: potency means the concentration at half of the fitted maximal effect; % of control where 0% means no effect; nearly all actives have a fitted effect of over 50% in size
# RORg inh: qHTS for inhibitors of ROR gamma transcriptional activity; Potency, µM (top dose mostly 53.6 µM), without a hit: at the highest dose activity change, negative = inhibition, actives largely listed as inhibitors; hit rate 5.4% among 310,000; Nuclear receptor ROR-gamma (Mus musculus), P51450; Drosophila S2 Gal4-RORgamma UAS-luciferase reporter, 20 h; further: potency means the concentration at half of the fitted maximal effect; on the % scale 0 is the no-effect control and ±100 the full control effect; nearly all actives have a fitted effect of over 60% in size
# Target sequence (P51450 whole entry, looked up, the tested form may be a part): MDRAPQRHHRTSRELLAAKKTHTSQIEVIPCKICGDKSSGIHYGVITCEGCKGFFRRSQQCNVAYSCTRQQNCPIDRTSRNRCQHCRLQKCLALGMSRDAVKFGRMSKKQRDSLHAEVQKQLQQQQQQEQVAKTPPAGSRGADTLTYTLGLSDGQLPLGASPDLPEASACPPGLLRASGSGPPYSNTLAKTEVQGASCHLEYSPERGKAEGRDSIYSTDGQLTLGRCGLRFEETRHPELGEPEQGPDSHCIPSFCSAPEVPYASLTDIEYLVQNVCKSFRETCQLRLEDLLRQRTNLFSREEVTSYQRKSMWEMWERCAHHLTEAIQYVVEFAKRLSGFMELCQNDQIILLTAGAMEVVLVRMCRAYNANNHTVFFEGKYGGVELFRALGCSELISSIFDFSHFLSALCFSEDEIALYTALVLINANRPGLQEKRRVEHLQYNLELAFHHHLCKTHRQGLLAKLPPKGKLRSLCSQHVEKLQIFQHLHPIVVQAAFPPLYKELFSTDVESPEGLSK
#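 Luciferase reporter read in Schneider cells carrying Gal4-RORγ (mouse) and UAS-Photinus luciferase; cells given compound 1 h before 700 uM copper sulfate induction, then incubated 20 h at ambient temperature.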
# Chronic BCR inh: qHTS Assay to Find Inhibitors of Chronic Active B-Cell Receptor Signaling | ABC-DLBCL IkBa-CBG/CBR reporter, luminescence ratio, 4 h | Potency, µM (doses to about 46.1 µM), for inactives: top-dose activity change, negative = inhibition, most hits filed as inhibitors | hit rate 0.05% among 340,000 | AID 493014, 2011; active means well fitted inhibition curve with a large enough effect in the signal ratio, with a control signal flat, not every such curve was filed as active; inconclusive means small, poorly fitted or top-dose-only effect, or effect the other way, or a change in a side signal; the % refers to the signal ratio;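 further: potency means the concentration at half of the fitted maximal effect; plate controls were basal doxycycline-induced cells for no effect and cells given 10 µM MG132 for full effect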
#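 Concentration-response series (up to 46 uM) were applied to TMD8 dual-reporter cells for 4 h at 37C with doxycycline. Green/red ratio, after filter-overlap correction, defined %Activity; red signal alone was normalised to basal cells and zero luminescence.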
# Gal4-VP16 FLuc: VP16 counterscreen qHTS for inhibitors of ROR gamma transcriptional activity | Drosophila S2 Gal4-VP16 UAS-luciferase, luminescence, 20 h | Potency, µM (highest dose often 53.6 µM), inactives show at the top dose activity, negative = inhibition, actives largely listed as inhibitors | hit rate 3.5% among 310,000 | AID 2546, 2010;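 further: Gal4-VP16 expression switched on by copper sulfate through the metallothionein promoter; potency means the concentration at half of the fitted maximal effect; on the % scale 0 is the no-effect control and ±100 the full control effect; nearly all actives have a fitted effect of over 50% in size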
# SW480 rereplic: A quantitative high throughput screen for small molecules that induce DNA re-replication in SW480 colon adenocarcinoma cells; Potency, µM (top dose mostly 46.1 µM), for inactives: top-dose re-replication activation, most hits filed as activators; SW480 DNA re-replication, Hoechst DNA content imaging, 48 h; hit rate 1.8% among 340,000; further: potency means the concentration at half of the fitted maximal effect; % of control where 0% means no effect; nearly all actives have a fitted effect of over 55% in size
#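 Per well, 250 cells were exposed to pinned compound for 48 hr. Nuclear DNA was visualised with Hoechst (40 min, 37 C) and total object intensity recorded by fluorescence scanning.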
# * hit, by the source's call; u = inconclusive; x = no result given; [ ] = dose if it differs, or a comment. An excerpt weighted towards active compounds, which were near 8.3% of everything screened. Unless noted, the call rests on the fitted dose curve; in most records, active means well fitted curve in the direction sought with a large enough effect; inconclusive means small, poorly fitted or top-dose-only effect, or another doubt; inactive means no such curve, though single readings can be large; an effect the other way counts as inactive or inconclusive.
SMILES,Giardia kill,MCF10A rerep,RORg inh,Chronic BCR inh,Gal4-VP16 FLuc,SW480 rereplic
CCCOc1ccc(Cc2c(Cl)nc(SC)nc2N(C)C)cc1,9,9%,u,9%,5µM*,6%
Cc1ccc(NC(=O)COC(=O)c2ccc(NC(=O)CC#N)cc2)cc1S(=O)(=O)N1CCOCC1,29,-13%,x,u,x,0%
CC(C)(O)C#Cc1ccc(CNC[C@H]2O[C@@H](n3cnc(C(N)=O)n3)[C@H](O)[C@@H]2O)s1,8,8%,x,x,x,10%
CCn1c(C2CCN(Cc3ccccc3)CC2)n[nH]c1=S,36,8%,-29%,2%,-3%,2%
COc1cccc(/C=C2\SC(=O)NC2=O)c1OCc1ccc(C(=O)O)cc1,1,21%,16%,-2%,-19%[10 µM],-7%
C/C(CC(=O)Nc1ccc(OCc2ccccc2)cc1)=N\NC(=O)C(=O)Nc1cccc(C)c1,5,15µM*,-18%,u,u,-60%
N#CC1=C(N)Oc2cc(N)ccc2C1c1cccc(F)c1 (configuration not stated),-2,13µM*,-22%,-9%,0%,12µM*
O=C(N[C@@H](Cc1ccccc1)C(=O)OCc1ccccc1)c1nc[nH]c1C(=O)N1CCNCC1,22,9%,x,2%,x,-1%
Cc1nn(Cc2ccccc2)c(C)c1C(=O)OCC(=O)c1cc(C)n(CC(F)(F)F)c1C,-9,13µM*,31%,u,-7%,4%
CN(C)C=Nc1ccc2nc3c(cc2c1)[nH]c1ccccc13,-89*,u,u,3%,u,u
CC(C)OC(=O)c1cc2c(ccn2C)n1CC(=O)N(Cc1ccccc1)c1ccccc1,-21,18µM*,u,7%,u,u
Cn1c(-c2ccc3c(c2)OCO3)cc(=O)c2ccccc21,5,-4%,21%,-26%,-19%,-2%
CC1(C)Cc2c(ccc3ccccc23)C2=C(C(=O)N3CCCC3)C(=O)C(=O)N21,-17,21µM*,-37%,-7%,23%,4%
COc1cc2c3nnc(-c4ccccc4)c-3cn(Cc3ccccc3F)c2cc1OC,3,23µM*,8.9µM*,u,u,23µM*
O=C(Nc1ccc(Cl)c(-c2nc3ccccc3[nH]2)c1)c1ccc2c(c1)OCO2,-4,u,u,u,-1%,-8%
CC(=O)Nc1ccc(Oc2ccc([N+](=O)[O-])cc2Cl)cc1,8,1%,1%,-2%,6%,-1%
O=C(NNC(=S)NCc1ccccc1)c1ccc2c(c1)OCO2,9,-1%,-22%,2%,u,0%
Oc1ccc(N=C/C=C/c2cccc(Br)c2)cc1-c1nc2ccccc2s1,-1,u,u,u,7.9µM*,u
CCCc1nnc(NC(=O)c2cccc(OC)c2)s1,-1,4%,7.1µM*,u,-17%,-4%
O=C(CCl)N1c2ccccc2CCc2ccccc21,x,x,11µM*,u,u,x
CCCn1c(SCC(=O)C(C)(C)C)nc2ccccc21,30,u,11µM*,-1%,u,2%
CC(C)(C)C1CCC2(CC1)NC(=S)N(c1ccccc1)N2 (configuration not stated),0,u,10µM*,-1%,16µM*,-6%
CC(C)(C)NC(=O)CC1C[C@H](C(=O)N2CCCCC2)[C@@]2(CCc3ccccc3)c3[nH]c4ccccc4c3CCN2C1=O (some centres not stated),-18,-11%,x,-1%,x,-1%
Cn1cccc1/C=N/NC(=O)c1cc(-c2cccs2)nc2ccccc12,-9,5.8µM*,7.1µM*,-4%,u,15µM*
CCN(CC)CCN(C(=O)/C=C/c1cccs1)c1nc2ccc(F)cc2s1,5,17%,-40%,u,-9%,-8%
SMILES,Giardia kill,MCF10A rerep,RORg inh,Chronic BCR inh,Gal4-VP16 FLuc,SW480 rereplic
OCc1cccc(Cl)c1Cl,x,x,2%,x,-3%,x
O=[N+]([O-])c1ccc(/C=N/NC(=S)Nc2ccccc2)o1,u,5%,u,u,u,u
CC12CCC(C(=O)Nc3ncc([N+](=O)[O-])s3)(OC1=O)C2(C)C (configuration not stated),-86*,1%,35%,-10%,-4%,0%
O=C(N/N=C/c1cc(Br)cs1)c1ccc2c(c1)OCCO2,-27,u,11µM*,u,u,u
CC(=O)c1ccc(N2CCN(Cc3nc(Cc4ccccc4)no3)CC2)cc1,-15,14%,3.5µM*,-1%,u,-6%
CCOC(=O)c1c(-c2ccccc2)nc2cc(C)ccn12,-8,u,13µM*,u,-8%,-3%
COCCN1C(=O)N(c2ccc(OC)cc2)C(=O)C1CC(=O)Nc1cccc(F)c1 (configuration not stated),6,0.92µM*,-22%,5%,2%,-13%
N#Cc1ccccc1OCC(=O)NNC(=O)CNC(=O)c1cccc(Br)c1,-15,0%,x,7%,x,5%
O=C(NNC(=S)NCc1ccco1)c1ccccc1Br,13,4%,0.89µM*,2%,-20%,-14%
Cc1ccc(NC2CCCN(C(=O)C3CCCCC3)C2)cc1C (configuration not stated),7,10%,-45%,u,6%,9%
OCc1cn(Cc2ccc(O)c3ncccc23)cn1,x,x,x,14%,x,x
O=C1/C(=C/c2ccccn2)SC(=S)N1Nc1ncc(C(F)(F)F)cc1Cl,-6,u,x,x,x,3%
CN(CC(=O)NNC(=O)Cc1ccccc1F)S(=O)(=O)c1ccc(Cl)cc1,-3,1%,x,-5%,x,-4%
Cc1ccc(OCC(=O)N/N=C\c2ccc(-c3cccc(C(=O)O)c3)o2)c(C)c1,7,u,22%,-5%,-12%,-10%
Cc1ccc(N2CCN(c3cc(C)nc4c(-c5ccc(Cl)cc5)c(C)nn34)CC2C)cc1 (configuration not stated),x,x,x,6%,x,x
Cc1cc(=O)n2[nH]c(N)c(N=Nc3ccccc3F)c2n1,-21,u,10µM*,u,11%,-4%
CCN1CCN(C(c2cccs2)C(C)NC(=S)Nc2cc(C)ccc2C)CC1 (configuration not stated),23,9%,u,1%,-18%,-10%
CC(C)(C)C1CCC(OCC(O)CN2CCN(c3ccccc3)CC2)CC1 (configuration not stated),-1,21µM*,1%,0%,1%,2%
CCNc1nc(NCC)nc(N(C)N)n1,-2,10%,7.1µM*,-13%,u,5%

# Screens from PubChem.
